According to PubChem BioAssay (Tox21):
Results filed as inconclusive are left out. The source made the active and inactive calls. Unless noted, calls come from the whole dose curve; as a rule, active = well fitted curve in the direction sought with a large enough effect in the repeat runs; inconclusive = weak or mixed curves; inactive = no such curve, though single readings can be large; an effect the other way counts as inactive or inconclusive.

What was measured:
[1] = molecular target: Aryl hydrocarbon receptor (Homo sapiens) (UniProt P35869); assay: qHTS assay to identify small molecule that activate the aryl hydrocarbon receptor (AhR) signaling pathway (AID 743085); note: nearly all actives have a fitted effect of over 15% in size; note: potency is the fitted concentration of half-maximal effect;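 for activation: HG2L7.5c1 human HepG2 liver cells with stably integrated DRE-driven firefly reporter; series mostly up to about 70 µM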
Sequence of Aryl hydrocarbon receptor (Homo sapiens) (P35869 whole entry, looked up): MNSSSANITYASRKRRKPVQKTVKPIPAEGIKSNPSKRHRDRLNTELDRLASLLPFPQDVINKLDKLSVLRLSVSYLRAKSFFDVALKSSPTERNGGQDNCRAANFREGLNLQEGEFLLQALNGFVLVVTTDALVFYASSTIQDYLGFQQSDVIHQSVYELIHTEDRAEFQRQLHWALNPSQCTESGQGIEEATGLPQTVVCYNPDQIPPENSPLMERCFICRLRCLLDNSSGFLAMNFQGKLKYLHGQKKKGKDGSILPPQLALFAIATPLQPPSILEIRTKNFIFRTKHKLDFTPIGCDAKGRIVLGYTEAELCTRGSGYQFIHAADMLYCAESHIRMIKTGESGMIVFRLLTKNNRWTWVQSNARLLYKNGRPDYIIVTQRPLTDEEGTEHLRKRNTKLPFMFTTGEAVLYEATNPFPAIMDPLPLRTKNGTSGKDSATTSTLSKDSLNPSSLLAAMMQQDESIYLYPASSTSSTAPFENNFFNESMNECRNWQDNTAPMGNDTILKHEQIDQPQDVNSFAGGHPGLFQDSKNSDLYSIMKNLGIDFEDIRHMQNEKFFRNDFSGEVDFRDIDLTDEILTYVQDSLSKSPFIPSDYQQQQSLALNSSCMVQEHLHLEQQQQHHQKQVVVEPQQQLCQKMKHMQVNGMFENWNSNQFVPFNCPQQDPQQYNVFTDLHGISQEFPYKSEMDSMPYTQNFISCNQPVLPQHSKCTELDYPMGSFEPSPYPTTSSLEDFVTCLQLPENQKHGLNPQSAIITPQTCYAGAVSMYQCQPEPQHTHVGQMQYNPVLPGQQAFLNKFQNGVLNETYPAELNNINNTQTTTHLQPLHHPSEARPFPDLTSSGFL
Summary of the method: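 AhR agonist activity is inferred from enhanced light output of a DRE-controlled firefly luciferase reporter in HepG2 cells, measured with ONE-Glo following 24 h treatment at 37C.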

[2] = qHTS assay to identify small molecule that activate the aryl hydrocarbon receptor (AhR) signaling pathway - cell viability counter screen (AID 743086);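 note: HepG2 liver cells carrying the AhR DRE luciferase reporter; series mostly up to about 70 µM; nearly all actives have a fitted effect of over 45% in size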
Summary of the method: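 Cytotoxicity counter screen: CellTiter-Fluor signal (30 min, 37 C) in 4000 HepG2 cells/well carrying the DRE-luciferase reporter, following 24 h compound exposure at 37 C.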

[3] = molecular target: Peroxisome proliferator-activated receptor gamma (Homo sapiens) (UniProt P37231); assay: qHTS assay to identify small molecule agonists of the peroxisome proliferator-activated receptor gamma (PPARg) signaling pathway (AID 743094; active = well fitted activation curve with a large enough effect in the signal ratio in the repeat runs, not every such curve was filed as active; the % refers to the signal ratio)
Sequence of Peroxisome proliferator-activated receptor gamma (Homo sapiens) (P37231 whole entry, looked up): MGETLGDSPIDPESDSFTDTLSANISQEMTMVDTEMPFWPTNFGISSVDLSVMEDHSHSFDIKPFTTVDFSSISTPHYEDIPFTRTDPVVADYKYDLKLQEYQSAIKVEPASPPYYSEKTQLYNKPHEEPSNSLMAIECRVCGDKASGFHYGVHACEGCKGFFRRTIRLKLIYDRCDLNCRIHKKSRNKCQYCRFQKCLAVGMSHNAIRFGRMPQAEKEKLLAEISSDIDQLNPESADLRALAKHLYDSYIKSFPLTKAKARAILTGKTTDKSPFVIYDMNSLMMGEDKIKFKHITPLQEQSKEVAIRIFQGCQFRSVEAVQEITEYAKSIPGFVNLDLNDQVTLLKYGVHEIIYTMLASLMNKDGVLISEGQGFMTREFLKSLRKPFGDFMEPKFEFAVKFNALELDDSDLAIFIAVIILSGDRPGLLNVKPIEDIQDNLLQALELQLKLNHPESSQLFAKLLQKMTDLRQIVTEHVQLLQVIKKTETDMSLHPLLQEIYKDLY
Summary of the method: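 Quantitative HTS agonist mode: stable HEK293H line with UAS-beta-lactamase reporter under PPARg control, 17 h compound exposure at 37C, fluorescence after 1 h FRET substrate loading at room temperature.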

[4] = molecular target: Peroxisome proliferator-activated receptor gamma (Homo sapiens) (UniProt P37231); assay: qHTS assay to identify small molecule antagonists of the peroxisome proliferator-activated receptor gamma (PPARg) signaling pathway (AID 743191; calls by dose curve; note: series mostly up to about 63 µM; nearly all actives have a fitted effect of over 30% in size)
Summary of the method: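 Beta-lactamase reporter under UAS control in HEK293H PPARg-bla cells; compound treatment 17 h at 37C. Read-out: fluorescence intensity after 1 h room-temperature incubation with LiveBLAzer B/G FRET substrate.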

[5] = qHTS assay to identify small molecule antagonists of the peroxisome proliferator-activated receptor gamma (PPARg) signaling pathway - cell viability counter screen (AID 743194); note: nearly all actives have a fitted effect of over 55% in size
Summary of the method: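 Viability was measured as CellTiter-Glo luminescence in GeneBLAzer PPARg UAS-bla HEK293H cells. These cells had been exposed 17 h at 37 C to compounds together with rosiglitazone at 50 nM final, with the beta-lactamase readout taken in the same wells.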

[6] = qHTS assay for small molecule agonists of the antioxidant response element (ARE) signaling pathway (AID 743202; active = well fitted activation curve with a large enough effect in the signal ratio in the repeat runs, not every such curve was filed as active; the % refers to the signal ratio)
Summary of the method: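 An ARE-responsive beta-lactamase gene stably integrated in HepG2 cells serves as reporter. After 5 h plating and 16 h compound incubation at 37 C, fluorescence of the B/G FRET substrate was measured.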

[7] = qHTS assay for small molecule agonists of the antioxidant response element (ARE) signaling pathway - cell viability counter screen (AID 743203; calls by dose curve; note: nearly all actives have a fitted effect of over 55% in size)
Summary of the method: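 Seeded at 2,000 cells/well, ARE-bla HepG2 cells were incubated 5 hrs before compound addition. After 16 hrs of treatment at 37C with 5% CO2, CellTiter-Glo reagent was added and luminescence read 30 min later.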

[8] = qHTS assay for small molecule activators of the heat shock response signaling pathway - cell viability counter screen (AID 743209); note: nearly all actives have a fitted effect of over 50% in size
Summary of the method: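 First, HSE-bla HeLa cells were seeded at 1500 cells/well and kept overnight at 37 C. Next, compounds were pinned in and incubated 5 h. After the FRET substrate step, CellTiter-Glo was added and luminescence read 30 min later.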

[9] = qHTS assay for small molecule activators of the heat shock response signaling pathway (AID 743210; active = well fitted activation curve with a large enough effect in the signal ratio in the repeat runs, with a control signal flat, not every such curve was filed as active; the % refers to the signal ratio;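 note: HeLa cells with beta-lactamase reporter driven by heat shock elements; series mostly up to about 63 µM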)
Summary of the method: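 In HSE-bla HeLa cells, 5 h compound incubation (37 C) precedes addition of LiveBLAzer B/G substrate; after 2.5 h at room temperature, fluorescence intensity indicates reporter induction.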

[10] = qHTS assay to identify small molecule agonists of the peroxisome proliferator-activated receptor delta (PPARd) signaling pathway - cell viability counter screen (AID 743211); note: nearly all actives have a fitted effect of over 55% in size
Summary of the method: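 qHTS cell viability: PPARd-bla HEK293H; 17 h cpd, 37C; CellTiter-Glo, luminescence at 30 min RT.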

[11] = molecular target: Peroxisome proliferator-activated receptor delta (Homo sapiens) (UniProt Q03181); assay: qHTS assay to identify small molecule agonists of the peroxisome proliferator-activated receptor delta (PPARd) signaling pathway (AID 743212; calls by dose curve)
Sequence of Peroxisome proliferator-activated receptor delta (Homo sapiens) (Q03181 whole entry, looked up): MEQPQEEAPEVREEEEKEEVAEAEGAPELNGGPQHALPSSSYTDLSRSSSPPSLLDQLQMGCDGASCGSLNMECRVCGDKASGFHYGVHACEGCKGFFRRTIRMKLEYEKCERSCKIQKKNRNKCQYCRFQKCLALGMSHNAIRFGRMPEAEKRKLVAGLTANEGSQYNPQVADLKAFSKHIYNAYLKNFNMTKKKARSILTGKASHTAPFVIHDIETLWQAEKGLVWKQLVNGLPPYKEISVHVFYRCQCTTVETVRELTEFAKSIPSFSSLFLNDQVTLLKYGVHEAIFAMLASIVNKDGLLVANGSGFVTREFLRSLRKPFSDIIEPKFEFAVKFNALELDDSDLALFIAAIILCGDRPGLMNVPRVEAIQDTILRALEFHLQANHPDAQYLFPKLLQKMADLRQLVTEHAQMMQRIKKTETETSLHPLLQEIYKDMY
Summary of the method: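 HEK293H UAS-bla reporter cells, human PPARd system; compounds delivered in DMSO after 5 h plating, then at 37 C. Beta-lactamase FRET read, 2 h RT substrate step.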

[12] = qHTS assay to identify small molecule antagonists of the peroxisome proliferator-activated receptor delta (PPARd) signaling pathway - cell viability counter screen (AID 743213); note: nearly all actives have a fitted effect of over 50% in size
Summary of the method: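 Agonist-stimulated (L165041, 300 nM final) HEK293H PPARd UAS-bla cells are exposed to compounds for 17 h at 37 C, and ATP-based luminescence (CellTiter-Glo) from the same wells reports cytotoxicity.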

[13] = molecular target: Peroxisome proliferator-activated receptor delta (Homo sapiens) (UniProt Q03181); assay: qHTS assay to identify small molecule antagonists of the peroxisome proliferator-activated receptor delta (PPARd) signaling pathway (AID 743215; active = well fitted inhibition curve with a large enough effect in the signal ratio in the repeat runs, not every such curve was filed as active; the % refers to the signal ratio; note: series mostly up to about 62 µM)
Summary of the method: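 Inhibition of L165041-driven (300 nM final) PPARd signaling is scored in HEK293H UAS-bla cells. Exposure lasts 17 h at 37 C; beta-lactamase activity is then read by FRET substrate fluorescence after 2 h at room temperature.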

[14] = molecular target: Bile acid receptor (Homo sapiens) (UniProt Q96RI1); assay: qHTS assay to identify small molecule antagonists of the farnesoid-X-receptor (FXR) signaling pathway (AID 743217; active = well fitted inhibition curve with a large enough effect in the signal ratio in the repeat runs, not every such curve was filed as active; the % refers to the signal ratio)
Sequence of Bile acid receptor (Homo sapiens) (Q96RI1 whole entry, looked up): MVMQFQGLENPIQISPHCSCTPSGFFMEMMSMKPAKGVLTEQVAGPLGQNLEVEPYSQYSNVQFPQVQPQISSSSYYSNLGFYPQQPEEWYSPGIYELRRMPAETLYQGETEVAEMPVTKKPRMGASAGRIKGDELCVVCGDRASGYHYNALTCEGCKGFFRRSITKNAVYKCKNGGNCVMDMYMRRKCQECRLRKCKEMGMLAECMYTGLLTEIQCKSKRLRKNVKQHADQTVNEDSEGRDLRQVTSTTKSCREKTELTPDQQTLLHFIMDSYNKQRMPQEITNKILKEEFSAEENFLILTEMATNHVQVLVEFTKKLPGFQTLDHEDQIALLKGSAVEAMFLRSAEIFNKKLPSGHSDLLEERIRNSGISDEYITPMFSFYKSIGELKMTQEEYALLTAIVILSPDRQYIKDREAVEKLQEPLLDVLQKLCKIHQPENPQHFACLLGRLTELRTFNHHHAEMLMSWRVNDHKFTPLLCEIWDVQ
Summary of the method: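 Antagonist mode against 50 uM (final) chenodeoxycholic acid stimulation in FXR-bla HEK 293T cells, 16 h at 37 °C. Inhibition detected as reduced beta-lactamase activity via LiveBLAzer B/G FRET fluorescence after 2 h at room temperature.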

[15] = qHTS assay to identify small molecule agonists of the farnesoid-X-receptor (FXR) signaling pathway - cell viability counter screen (AID 743218); note: nearly all actives have a fitted effect of over 45% in size
Summary of the method: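 Cytotoxicity counter-screen run in parallel, same wells: FXR-UAS-bla HEK 293T cells dosed 16 h at 37 C, viability read by CellTiter-Glo luminescence after 30 min at room temperature.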

[16] = molecular target: Bile acid receptor (Homo sapiens) (UniProt Q96RI1); assay: qHTS assay to identify small molecule agonists of the farnesoid-X-receptor (FXR) signaling pathway (AID 743220; active = well fitted activation curve with a large enough effect in the signal ratio in the repeat runs, not every such curve was filed as active; the % refers to the signal ratio)
Summary of the method: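 Beta-lactamase reporter under UAS control in GeneBLAzer FXR HEK 293T cells (5000/well) measured with LiveBLAzer FRET substrate after 2 h at room temperature. Compound exposure lasted 16 h at 37C.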

[17] = qHTS assay to identify small molecule antagonists of the farnesoid-X-receptor (FXR) signaling pathway - cell viability counter screen (AID 743221; active = well fitted cell-killing curve with a large enough effect in the repeat runs, not every such curve was filed as active; note: nearly all actives have a fitted effect of over 50% in size)
Summary of the method: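 After a 5 h settling period, FXR-bla HEK 293T cells receive compound and chenodeoxycholic acid (50 uM final) and incubate 16 h at 37 C; CellTiter-Glo luminescence, read after 30 min at room temperature, reports cell viability.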

[18] = molecular target: Vitamin D3 receptor (Homo sapiens) (UniProt P11473); assay: qHTS assay to identify small molecule agonists of the vitamin D receptor (VDR) signaling pathway (AID 743222; calls by dose curve)
Sequence of Vitamin D3 receptor (Homo sapiens) (P11473 whole entry, looked up): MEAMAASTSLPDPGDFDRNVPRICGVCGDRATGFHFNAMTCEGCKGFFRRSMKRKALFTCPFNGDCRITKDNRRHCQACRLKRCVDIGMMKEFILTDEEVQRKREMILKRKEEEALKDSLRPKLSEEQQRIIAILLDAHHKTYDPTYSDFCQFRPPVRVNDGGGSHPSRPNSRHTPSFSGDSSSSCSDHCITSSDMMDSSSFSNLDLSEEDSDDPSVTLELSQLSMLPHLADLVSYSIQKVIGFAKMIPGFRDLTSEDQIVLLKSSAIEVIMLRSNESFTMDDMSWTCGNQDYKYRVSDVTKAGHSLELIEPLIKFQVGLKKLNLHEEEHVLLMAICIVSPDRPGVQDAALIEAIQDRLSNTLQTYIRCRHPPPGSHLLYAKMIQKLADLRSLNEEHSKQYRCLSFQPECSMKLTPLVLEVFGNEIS
Summary of the method: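 Quantitative HTS agonist-mode screen: compounds in DMSO were pin-transferred onto VDR-bla cells and incubated 16 h at 37C, 5% CO2. Reporter activity was detected with LiveBLAzer B/G FRET substrate after 2 h at room temperature.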

[19] = molecular target: Vitamin D3 receptor (Homo sapiens) (UniProt P11473); assay: qHTS assay to identify small molecule antagonists of the vitamin D receptor (VDR) signaling pathway (AID 743223; active = well fitted inhibition curve with a large enough effect in the signal ratio in the repeat runs, not every such curve was filed as active; the % refers to the signal ratio)
Summary of the method: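 Reporter line VDR-bla; stimulus 1alpha,25-(OH)2 vitamin D3, 3 nM final; compound co-addition, 16 h 37C/5% CO2; LiveBLAzer B/G substrate 2 h RT; fluorescence intensity.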

[20] = qHTS assay to identify small molecule agonists of the vitamin D receptor (VDR) signaling pathway - cell viability counter screen (AID 743224); note: series mostly up to about 63 µM; nearly all actives have a fitted effect of over 50% in size
Summary of the method: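 Viability is measured in the same wells as the VDR-bla reporter assay: after 16 h compound treatment and 2 h substrate loading, CellTiter-Glo is added and luminescence read 30 min later.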

Measured: Potency

CC(C)C1(C)N=C(c2nc3ccccc3cc2C(=O)O)NC1=O (centres undefined)
inactive: all assays above

c1cc2c3c(cccc3c1)CC2
not listed: [14] | [16] | [17] | [18] | [19]
inactive: all other assays above

Nc1ccc(Cc2ccc(N)cc2)cc1
active: [1] 30.1 µM
inactive: all other assays above

CCC12COCN1COC2
not listed: [5] | [14] | [16] | [17]
inactive: all other assays above

Cc1ccccc1O
not listed: [14] | [16]
inactive: all other assays above

Clc1ccc(Cl)cc1
not listed: [9] | [14] | [16]
inactive: all other assays above

CCNc1nc(NC(C)(C)C)nc(SC)n1
active: [1] 1.52 µM
not listed: [6] | [9]
inactive: all other assays above

CN=C=S
inactive: all assays above
